Assays:
[1] = target: T1, Mitogen-activated protein kinase kinase kinase 7 (Homo sapiens) (UniProt O43318); conditions: at 1 µM
T1 sequence (whole entry): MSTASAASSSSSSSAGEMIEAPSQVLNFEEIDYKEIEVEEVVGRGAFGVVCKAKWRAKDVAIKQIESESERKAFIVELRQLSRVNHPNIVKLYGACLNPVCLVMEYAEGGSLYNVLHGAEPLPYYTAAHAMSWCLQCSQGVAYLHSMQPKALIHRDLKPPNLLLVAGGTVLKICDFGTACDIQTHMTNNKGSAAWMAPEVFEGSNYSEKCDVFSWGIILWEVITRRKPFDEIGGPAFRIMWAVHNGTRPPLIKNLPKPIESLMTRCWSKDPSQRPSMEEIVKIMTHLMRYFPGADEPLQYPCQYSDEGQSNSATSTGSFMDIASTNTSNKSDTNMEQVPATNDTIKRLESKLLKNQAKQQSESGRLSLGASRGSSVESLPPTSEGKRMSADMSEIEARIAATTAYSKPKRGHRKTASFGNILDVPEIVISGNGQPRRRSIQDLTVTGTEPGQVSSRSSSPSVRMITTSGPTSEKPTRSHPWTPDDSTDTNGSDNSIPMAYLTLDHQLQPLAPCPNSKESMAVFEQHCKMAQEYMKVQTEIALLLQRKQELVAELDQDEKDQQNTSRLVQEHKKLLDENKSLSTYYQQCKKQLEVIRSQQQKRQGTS

[2] = target: T1, Mitogen-activated protein kinase kinase kinase 7 (Homo sapiens); conditions: at 10 µM
[3] = target: T2, Serine/threonine-protein kinase TAO2 (Homo sapiens) (UniProt Q9UL54); conditions: at 1 µM
T2 sequence (whole entry): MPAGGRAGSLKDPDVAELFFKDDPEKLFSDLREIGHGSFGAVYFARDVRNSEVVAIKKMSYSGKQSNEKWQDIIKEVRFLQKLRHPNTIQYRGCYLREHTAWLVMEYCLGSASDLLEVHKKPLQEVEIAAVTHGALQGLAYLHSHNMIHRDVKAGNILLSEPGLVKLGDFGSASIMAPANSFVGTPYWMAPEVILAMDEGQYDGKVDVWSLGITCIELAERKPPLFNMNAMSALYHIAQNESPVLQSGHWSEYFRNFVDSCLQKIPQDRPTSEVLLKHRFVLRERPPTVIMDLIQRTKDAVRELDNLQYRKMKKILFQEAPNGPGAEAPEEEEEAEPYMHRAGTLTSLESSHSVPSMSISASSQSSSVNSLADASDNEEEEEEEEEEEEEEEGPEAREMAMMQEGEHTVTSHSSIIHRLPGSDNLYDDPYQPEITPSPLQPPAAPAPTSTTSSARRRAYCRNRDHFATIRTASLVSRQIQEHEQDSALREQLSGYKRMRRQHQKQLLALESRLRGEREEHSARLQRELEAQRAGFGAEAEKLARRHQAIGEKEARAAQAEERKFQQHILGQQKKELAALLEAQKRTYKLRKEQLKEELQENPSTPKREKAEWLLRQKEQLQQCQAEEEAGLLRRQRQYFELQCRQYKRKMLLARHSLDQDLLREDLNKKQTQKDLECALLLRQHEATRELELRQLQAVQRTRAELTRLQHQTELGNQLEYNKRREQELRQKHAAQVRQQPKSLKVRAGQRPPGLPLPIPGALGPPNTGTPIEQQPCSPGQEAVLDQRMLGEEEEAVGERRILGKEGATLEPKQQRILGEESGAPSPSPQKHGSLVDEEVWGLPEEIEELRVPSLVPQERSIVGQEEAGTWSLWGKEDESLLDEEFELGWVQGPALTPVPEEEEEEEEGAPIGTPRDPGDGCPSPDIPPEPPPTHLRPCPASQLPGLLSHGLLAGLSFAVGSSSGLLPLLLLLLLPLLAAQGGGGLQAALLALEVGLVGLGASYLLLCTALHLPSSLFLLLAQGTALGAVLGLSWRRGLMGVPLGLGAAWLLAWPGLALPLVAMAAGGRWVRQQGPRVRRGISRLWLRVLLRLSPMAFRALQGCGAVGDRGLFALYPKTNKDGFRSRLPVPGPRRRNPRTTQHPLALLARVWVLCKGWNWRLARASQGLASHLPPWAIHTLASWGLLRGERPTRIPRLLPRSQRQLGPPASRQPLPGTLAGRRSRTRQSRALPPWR

[4] = target: T2, Serine/threonine-protein kinase TAO2 (Homo sapiens); conditions: at 10 µM
[5] = target: T3, Serine/threonine-protein kinase TBK1 (Homo sapiens) (UniProt Q9UHD2); conditions: at 1 µM
T3 sequence (whole entry): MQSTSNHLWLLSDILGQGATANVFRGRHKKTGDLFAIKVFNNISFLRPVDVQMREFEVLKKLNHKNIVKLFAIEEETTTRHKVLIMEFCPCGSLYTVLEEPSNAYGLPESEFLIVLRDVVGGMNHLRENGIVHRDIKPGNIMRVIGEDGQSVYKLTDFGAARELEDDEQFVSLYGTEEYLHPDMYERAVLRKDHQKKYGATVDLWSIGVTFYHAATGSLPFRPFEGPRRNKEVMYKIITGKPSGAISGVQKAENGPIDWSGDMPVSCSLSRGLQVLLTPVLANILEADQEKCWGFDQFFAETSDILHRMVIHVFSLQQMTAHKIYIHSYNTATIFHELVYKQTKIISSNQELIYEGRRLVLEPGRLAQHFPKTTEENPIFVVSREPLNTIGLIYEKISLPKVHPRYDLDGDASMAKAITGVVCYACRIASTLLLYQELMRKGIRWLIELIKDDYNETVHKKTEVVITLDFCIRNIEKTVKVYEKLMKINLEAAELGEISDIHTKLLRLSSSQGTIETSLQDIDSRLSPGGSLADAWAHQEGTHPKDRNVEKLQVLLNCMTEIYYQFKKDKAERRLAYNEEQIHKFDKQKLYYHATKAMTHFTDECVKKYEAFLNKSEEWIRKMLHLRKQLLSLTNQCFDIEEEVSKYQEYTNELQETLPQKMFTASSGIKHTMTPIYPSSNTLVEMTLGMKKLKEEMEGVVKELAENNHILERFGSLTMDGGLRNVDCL

[6] = target: T3, Serine/threonine-protein kinase TBK1 (Homo sapiens); conditions: at 10 µM
[7] = target: T4, TGF-beta receptor type-1 (Homo sapiens) (UniProt P36897); conditions: at 1 µM
T4 sequence (whole entry): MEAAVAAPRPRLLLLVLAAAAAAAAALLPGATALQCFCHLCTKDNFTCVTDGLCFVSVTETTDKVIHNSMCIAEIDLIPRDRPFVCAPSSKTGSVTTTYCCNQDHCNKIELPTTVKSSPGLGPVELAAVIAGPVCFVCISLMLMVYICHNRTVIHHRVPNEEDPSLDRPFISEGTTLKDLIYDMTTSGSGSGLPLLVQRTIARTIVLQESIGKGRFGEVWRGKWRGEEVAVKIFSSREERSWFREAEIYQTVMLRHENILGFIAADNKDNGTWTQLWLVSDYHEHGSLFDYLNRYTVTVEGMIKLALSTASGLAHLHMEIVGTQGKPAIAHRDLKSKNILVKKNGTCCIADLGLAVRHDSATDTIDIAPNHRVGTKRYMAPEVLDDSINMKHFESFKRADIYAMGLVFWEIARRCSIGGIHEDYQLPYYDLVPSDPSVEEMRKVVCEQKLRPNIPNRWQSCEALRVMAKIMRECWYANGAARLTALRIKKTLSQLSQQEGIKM

[8] = target: T4, TGF-beta receptor type-1 (Homo sapiens); conditions: at 10 µM

Q: Which residual activity [1] does the source give for `CC(C)N(CCC(=O)c1ccc2ccccc2c1)Cc1ccccc1` here?
A: The residual activity was 87%.

Q: And the residual activity [2]?
A: The residual activity was 86%.

Q: What about the residual activity [3] of the same compound?
A: The residual activity was 100%.

Q: And the residual activity [4]?
A: The residual activity was 88%.

Q: And the residual activity [5]?
A: The residual activity was 52%.

Q: And the residual activity [6]?
A: The residual activity was 51%.

Q: What about the residual activity [7] of the same compound?
A: Its residual activity is 76%.

Q: What about the residual activity [8] of the same compound?
A: The residual activity was 74%.

Reference: ChEMBL document CHEMBL2218924, “A broad activity screen in support of a chemogenomic map for kinase signalling research and drug discovery” (Biochem J, 2013)
